Measurements taken from PubChem BioAssay AID504333 (National Center for Advancing Translational Sciences (NCATS), 2011).
Hit rate of the full screen: of about 360,000 compounds, about 16,000 (4.4%) were called active. Roughly 9% stayed inconclusive and do not appear here. For the sample, actives were picked, then their nearest neighbours and some compounds at random. A number with no mark means an inactive call. Calls come from the whole dose curve; as a rule, active = well fitted inhibition curve with a large enough effect; inconclusive = small, poorly fitted or top-dose-only effect; inactive = no such curve, though single readings can be large or run the other way.

The compounds below were run against Bromodomain adjacent to zinc finger domain protein 2B (Homo sapiens) (UniProt Q9UIF8) (assay: qHTS Assay for Inhibitors of BAZ2B). Conditions: AlphaScreen BAZ2B-H3K14Ac peptide displacement; series mostly up to 114 µM; activity change, negative = inhibition: at the top concentration.
Chain of Bromodomain adjacent to zinc finger domain protein 2B (Homo sapiens) (Q9UIF8 whole entry, looked up, the tested form may be a part): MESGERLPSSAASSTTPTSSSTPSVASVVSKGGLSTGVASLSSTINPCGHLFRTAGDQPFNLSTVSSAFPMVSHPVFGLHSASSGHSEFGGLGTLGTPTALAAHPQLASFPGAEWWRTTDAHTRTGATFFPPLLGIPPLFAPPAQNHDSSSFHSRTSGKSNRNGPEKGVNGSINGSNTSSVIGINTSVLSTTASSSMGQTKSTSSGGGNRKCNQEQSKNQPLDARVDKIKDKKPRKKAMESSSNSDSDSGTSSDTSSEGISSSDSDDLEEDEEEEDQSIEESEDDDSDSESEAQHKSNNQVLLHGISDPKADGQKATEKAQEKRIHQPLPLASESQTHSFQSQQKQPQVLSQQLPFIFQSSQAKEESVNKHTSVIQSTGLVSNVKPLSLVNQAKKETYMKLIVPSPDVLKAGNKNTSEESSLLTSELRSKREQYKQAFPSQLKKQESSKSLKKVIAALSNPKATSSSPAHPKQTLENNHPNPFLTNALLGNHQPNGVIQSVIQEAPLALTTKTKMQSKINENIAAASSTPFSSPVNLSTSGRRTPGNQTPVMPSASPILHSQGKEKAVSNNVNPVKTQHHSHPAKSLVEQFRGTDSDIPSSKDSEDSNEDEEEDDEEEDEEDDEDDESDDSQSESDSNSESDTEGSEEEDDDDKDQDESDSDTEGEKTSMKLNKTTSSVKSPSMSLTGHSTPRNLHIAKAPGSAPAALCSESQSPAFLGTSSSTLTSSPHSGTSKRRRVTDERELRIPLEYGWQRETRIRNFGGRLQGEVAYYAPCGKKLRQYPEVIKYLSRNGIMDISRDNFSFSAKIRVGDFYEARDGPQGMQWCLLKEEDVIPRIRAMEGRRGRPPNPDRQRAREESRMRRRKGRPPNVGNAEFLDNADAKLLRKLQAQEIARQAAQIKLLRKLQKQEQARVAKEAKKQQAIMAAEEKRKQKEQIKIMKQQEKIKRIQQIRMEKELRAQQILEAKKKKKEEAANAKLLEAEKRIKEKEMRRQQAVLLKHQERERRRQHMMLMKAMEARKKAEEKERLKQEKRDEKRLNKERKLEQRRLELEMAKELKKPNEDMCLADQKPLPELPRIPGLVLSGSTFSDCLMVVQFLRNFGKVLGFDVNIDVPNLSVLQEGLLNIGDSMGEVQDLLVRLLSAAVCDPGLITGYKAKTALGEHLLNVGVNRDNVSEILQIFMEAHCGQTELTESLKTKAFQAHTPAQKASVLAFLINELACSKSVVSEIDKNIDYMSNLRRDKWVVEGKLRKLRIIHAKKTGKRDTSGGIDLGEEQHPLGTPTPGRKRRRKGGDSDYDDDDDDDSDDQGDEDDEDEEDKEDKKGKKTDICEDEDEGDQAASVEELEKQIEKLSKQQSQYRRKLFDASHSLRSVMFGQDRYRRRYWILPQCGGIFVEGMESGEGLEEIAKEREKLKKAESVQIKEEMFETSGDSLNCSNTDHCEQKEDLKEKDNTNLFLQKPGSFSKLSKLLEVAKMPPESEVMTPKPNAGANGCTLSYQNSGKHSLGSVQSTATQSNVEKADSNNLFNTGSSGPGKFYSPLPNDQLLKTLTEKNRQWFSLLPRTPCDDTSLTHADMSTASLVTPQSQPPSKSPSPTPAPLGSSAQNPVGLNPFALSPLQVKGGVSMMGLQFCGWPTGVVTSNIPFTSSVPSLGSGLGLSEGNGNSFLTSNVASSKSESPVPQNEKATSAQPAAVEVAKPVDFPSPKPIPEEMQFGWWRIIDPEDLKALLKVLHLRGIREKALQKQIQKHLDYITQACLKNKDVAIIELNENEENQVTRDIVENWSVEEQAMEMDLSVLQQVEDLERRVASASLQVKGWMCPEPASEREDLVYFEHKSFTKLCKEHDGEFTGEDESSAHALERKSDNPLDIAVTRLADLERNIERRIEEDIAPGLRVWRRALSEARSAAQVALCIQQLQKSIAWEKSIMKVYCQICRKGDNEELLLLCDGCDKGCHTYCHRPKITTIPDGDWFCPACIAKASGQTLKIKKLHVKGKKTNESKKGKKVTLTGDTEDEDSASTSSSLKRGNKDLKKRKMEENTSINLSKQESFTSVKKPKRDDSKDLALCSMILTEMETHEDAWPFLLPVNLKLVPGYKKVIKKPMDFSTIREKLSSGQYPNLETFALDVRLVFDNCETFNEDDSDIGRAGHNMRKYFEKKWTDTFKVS
Outline: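 Complex of BAZ2B and biotin-H3K14Ac (50 nM apiece) forms over 30 min at RT, then faces library compounds up to 110 uM for another 30 min; AlphaScreen beads added, 20 min dark incubation, luminescence read.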
% is set by controls: 0 for no effect and ±100 for the full control effect; potency is the fitted concentration of half-maximal effect.
Note: nearly all actives have a fitted effect of over 60% in size.

Compound | activity change, negative = inhibition | Potency
Cc1cccc(N2CCN(c3ccc(NC(=O)/C=C\C(=O)O)cc3)CC2)c1 |  | 35.5 µM (active)
CCOc1ccc(-n2c(O)c(/C=N/Nc3nc(C)cc(C)n3)c3ccccc3c2=O)cc1 | -7.49% | 
CC(=O)N(C1=C(Cl)C(=O)c2ccccc2C1=O)c1ccc(C(=O)O)cc1 |  | 28.2 µM (active)
O=C(NCCc1ccc(Cl)cc1)c1cccc(N2CCCC2=O)c1 | -0.783% | 
CC(C)(C)c1ccc(C(=O)NCC(c2ccco2)S(=O)(=O)c2ccc(F)cc2)cc1 (stereo unspecified) | -17.7% | 
COc1ccc(Cn2c(C(=O)O)c(CNCc3cccc(OC)c3)c3ccc(C)cc32)cc1 | -35.5% | 
CCc1ccc(NC(=O)CCCc2nnc3n(CCCOC)c(=O)c4sccc4n23)cc1 | -31.2% | 
C/C(=N/NC(=O)c1ccn(C)n1)c1ccncc1 | -32% | 
COc1cc(C(=O)N2CCN(c3ccc(Nc4ccc(C)cc4)nn3)CC2)cc(OC)c1OC | -18.6% | 
COCCNC(=O)CSc1c(C)cnc2c1c(=O)n(C)c(=O)n2C | 4.31% | 
Clc1cccc(CN2COc3c(cc(Cl)c4cccnc34)C2)c1 |  | 28.2 µM (active)
CCc1ccc2nc(N(CCCN(C)C)C(=O)c3ccc4c(c3)OCCO4)sc2c1 | 5.24% | 
Cc1ccc(C(=O)Nc2nnc(C3=COCCO3)o2)cc1C |  | 50.1 µM (active)
Cn1cccc1/C=C1\SC(=S)N(NC(=O)c2ccc(Cl)cc2)C1=O |  | 12.6 µM (active)
CCCOc1ccc2c3c(c(=O)oc2c1OCCC)CCC3 | 21.5% | 
COc1ccc2c(c1OC)C(=O)N(c1ncn[nH]1)C2 |  | 56.2 µM (active)
O=C(NCCCO)C(=O)Nc1c2c(nn1-c1ccc(F)cc1)CSC2 | -16.6% | 
COc1ccc(-n2nnc(-c3nsc(NC(=O)c4ccc(C)c(C)c4)n3)c2C)cc1Cl | -1.44% | 
COc1ccc(Nc2nc(=O)[nH]nc2C)cc1 | 1.81% | 
CCNS(=O)(=O)c1ccc(NC(=O)CSc2nc(-c3ccco3)cc(C(F)(F)F)n2)cc1 | -15.5% | 
CCOC(=O)c1cc(-c2ccccc2)n(-c2cccc(C(=O)Nc3cc(OC)cc(OC)c3)c2)c1C | -27.3% | 
O=C(c1ccc2c(c1)N(Cc1ccc(Cl)cc1)C(=O)c1ccccc1S2(=O)=O)N1CCCCC1 | -21% | 
CCN1C(=O)c2ccccc2S(=O)c2ccc(C(=O)NCc3ccc(F)cc3)cc21 (stereo unspecified) | -14.5% | 
CCOc1cc(C(=O)Nc2nnc3n2CCS3)cc(OCC)c1OCC | 13.3% | 
COc1ccc(CNC(=O)Cc2coc3ccc(C(C)C)cc23)cc1 | 11.8% | 
CCc1nn(CC(=O)N2CCN(c3ccc(Cl)cc3)CC2)c(=O)c2cc3occc3n12 | -29.9% | 

Compound | activity change, negative = inhibition | Potency
CCn1c(CN2CCC(C)CC2)nc2cc(NC(=O)c3ccccc3[N+](=O)[O-])ccc21 | -27.8% | 
C=CCn1c2ccccc2c2nnc(SC(CC)C(=O)Nc3nc(C)c(C(=O)OCC)s3)nc21 (stereo unspecified) | 0.0442% | 
O=C(NCCc1c[nH]c2ccccc12)c1cccc(Br)c1 | -24.7% | 
COC(=O)C(NC(C)=O)(Nc1nc2c(s1)CCCC2)C(F)(F)F (stereo unspecified) |  | 56.2 µM (active)
CC(=O)c1cccc(NC(=O)c2nc(-c3ccccc3)n(-c3cccc(C)c3)n2)c1 | -9.48% | 
COc1ccc(S(=O)(=O)NCc2ccc(C(=O)N(C)Cc3ccco3)cc2)cc1 | -3.81% | 
CC(=O)N1CCN(CC(=O)Nc2ccc(C)c(F)c2)CC1 |  | 44.7 µM (active)
c1ccc2c(CSCc3nc4ccccc4[nH]3)cccc2c1 | -34% | 
COc1ccc(Cc2nc3ccc(C(=O)NCc4ccccc4C)cc3o2)cc1 | 0.109% | 
CCN1CCN(c2ncnc3c2cnn3-c2ccc(C)c(C)c2)CC1 | -2.62% | 
Cc1ccc(C)c(N2CCN(c3ccc4cc(S(=O)(=O)N5CCC(C)CC5)ccc4n3)CC2)c1 | -30.7% | 
O=C(CSc1nc2ccccc2nc1Cc1ccccc1)N1CCCCC1 | 36% | 
CCc1ccc(Sc2cc(C(=O)NCCCOC(C)C)c3ccccc3n2)cc1 | -6.65% | 
CCOc1cc(CN2CCN(C(=O)CC(C)C)CC2)ccc1OC | 14.7% | 
Cc1nc2ccc(S(=O)(=O)N(CC(=O)Nc3ccc(F)cc3)Cc3ccccc3)cc2s1 | -13% | 
Cc1cccc(N2CCN(Cc3c(C)n(C)n(-c4ccccc4)c3=O)CC2)c1C | 5.93% | 
CN(C(=O)c1ccc2c(c1)N(Cc1cccc(Cl)c1)C(=O)c1ccccc1S2=O)C1CCCCC1 (stereo unspecified) | -10.9% | 
CCOc1cc(CNCc2ccccn2)ccc1OCC(=O)NC(C)(C)C |  | 50.1 µM (active)
C#CCOCCOCCOCCNc1nc(N2CCN(C(=O)Cn3cc(CCCCN)nn3)CC2)nc(N2CCN(C(=O)[C@H](CCCCN)n3cc(CCC(=O)O)nn3)CC2)n1 | 3.13% | 
C=CCc1cc(C)ccc1OCCCn1ccnc1 |  | 31.6 µM (active)
Cc1oc2ncnc(N3CCOCC3)c2c1C(=O)NCCc1ccccc1 | 9.18% [at 57.1 µM] | 
Cc1ccc(S(=O)(=O)NCC(=O)N2CCN(c3ccccn3)CC2)cc1 | 4.28% | 
Cc1ccc(C2C3=C(Nc4[nH]n(-c5ccccc5)c(=O)c42)c2ccccc2C3=O)cc1 (stereo unspecified) |  | 35.5 µM (active)
COc1ccc(/C=N/OCC(=O)N(Cc2ccccc2)c2ccccc2C(=O)O)cc1 | -38% | 
O=C(CCCOc1ccccc1)Nc1cccc(C(=O)O)c1 | 0.447% | 
COc1ccc(Br)cc1/C=N/NC(=O)c1cccc(S(=O)(=O)N2CCOCC2)c1 | -15.1% | 

Compound | activity change, negative = inhibition | Potency
CC1CCCCN1CC(=O)N1CCCc2c1c(=O)oc1ccc(OCc3ccccc3)cc21 (stereo unspecified) | -34% | 
CCN1CCN(CCCCOc2ccccc2F)CC1 |  | 50.1 µM (active)
CCOC(=O)c1ccc(NC(=O)c2c(NCc3cccc(OC)c3)sc3c2CCC3)cc1 | 3.03% | 
Cc1n[nH]c(=O)nc1N/N=C/c1cccs1 |  | 17.8 µM (active)
O=C(CSc1nccn1Cc1ccc(F)cc1)NCc1ccccc1 | -22% | 
CCOC(=O)/C(C#N)=C/c1ccc(N2CCN(Cc3ccccc3)CC2)cc1 | 32.5% | 
COc1ccc(CNC(=O)Cc2ccc(-c3ccccc3)cc2)cc1OC | -25% | 
Cc1ccccc1NC(=O)Nc1ccccc1N1CCCCC1 | -6.52% | 
O=C(NCc1ccccc1Cl)c1cccn1-c1nnc(N2CCCCC2)s1 | -15% | 
CCOC(=O)C1CCN(S(=O)(=O)c2cc(F)ccc2OC)CC1 | -4.46% | 
O=C1C(Cc2ccc(O)cc2)NC(=S)N1Cc1ccccc1 (stereo unspecified) | -1.83% | 
O=C(O)C1CCN(c2ccc([N+](=O)[O-])cc2[N+](=O)[O-])CC1 |  | 56.2 µM (active)
Cc1c(Cl)cccc1NC(=O)C1CCCN(C(=O)c2cnn(-c3ccccc3)c2-n2cccc2)C1 (stereo unspecified) | -19.3% | 
Cc1ccccc1Nc1scc(-c2ccc(Br)cc2)[n+]1-c1ccccc1C |  | 11.2 µM (active)
CC(=O)c1ccc(NS(=O)(=O)c2ccc(-c3cc(C)no3)s2)cc1 | -3.44% | 
CC(C)c1ccc(NC(=O)Cn2nnc(C(=O)NCCc3ccccc3)c2N)cc1 | 8.13% [at 57.1 µM] | 
CC[C@@H](C)[C@@H](C(=O)N1CCN(C(=O)OC(C)(C)C)CC1)n1cc(CCC(=O)O)nn1 | 0.303% | 
CCOc1ccc(N(Cc2ccccc2)C(=O)c2nc(S(C)(=O)=O)ncc2Cl)cc1 | -21.6% | 
CCCCOc1ccc(C(=O)N2CC(=O)Nc3ccc(Br)cc3C2c2ccc(F)cc2)cc1 (stereo unspecified) | -10.3% | 
S=C(c1ccc(-c2ccccc2)o1)N1CCCCC1 |  | 35.5 µM (active)
Cc1cc(C)cc(NS(=O)(=O)c2cc3c(cc2C)NC(=O)CO3)c1 | -32.2% | 
COc1ccc(-n2c(=O)[nH]c3cc(C(=O)NCCc4ccc(OC)c(OC)c4)ccc3c2=O)c(OC)c1 | 4.46% | 
O=C(NCc1cccnc1)c1cn(-c2ccccc2)nc1-c1cccs1 | 5.33% | 
COc1ccc(N2CCN(Cc3ccc(Br)s3)CC2)cc1 |  | 17.8 µM (active)
